MPTP inh: inhibitors of mitochondrial permeability transition pore; inhibition, % at 10 µM; AID 602449; hit rate 1.4% among 360,000; isolated mouse mitochondria, Ca2+ swelling absorbance, 30 min;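 active means inhibition of 50% or more, scaled per plate between neutral and stimulator controls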
Mot1-301 SUMO: SUMOylation pathway inhibition by Mot1-301 growth rescue | S. cerevisiae Mot1-301 growth rescue, ATP luminescence, 38.5C; percent above DMSO median, 100 means doubled | growth rescue, % at 18.8 µM | hit rate 1% among 320,000;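 active means every valid replicate shows activation above 250% relative to neutral control wells; inactive means the rest, any valid replicate at or below 250%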
FAS TE block: FAS thioesterase (human) inhibition; P49327; recombinant FAS-TE, OMFH fluorogenic substrate, fluorescence endpoint; inhibition, % at 15 µM; AID 602261; hit rate 0.67% among 360,000;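 active means compounds whose normalised, plate-corrected inhibition of enzyme fluorescence in the single-dose primary screen is 50% or more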
aDG glyco act: alpha-DG glycosylation activation | Pro5-aDG cells, alpha-DG glycosylation AlphaScreen (IIH6); 0% Pro5, 100% B10-LARGE cell signal | AID 624168 | activation, % at 10 µM | hit rate 0.22% among 360,000;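 active means activation of at least 8% versus controls, or a plate z-score of at least 8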;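 further: Pro5 are CHO cells carrying HIG-tagged alpha-DG that lacks glycosylation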
H9c2 protect: protects H9c2 cardiomyocytes from peroxide injury; AID 588492; hit rate 0.63% among 360,000; H2O2 injury protection, ATPLite, 2 h; protection from H2O2 cell death, % at 20 µM;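 active means compounds giving at least 50% protection of heart cells from peroxide-induced death in the single-dose screen, raw or plate-pattern-corrected value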
Yeast superoxide: lowers age-related superoxide in aged yeast cells; S. cerevisiae aged cells, superoxide DHE fluorescence; stronger effect = lower value; superoxide response (% of plate mean), % at 10 µM; hit rate 0.18% among 330,000; AID 2690;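 active means superoxide response under a set limit, about three screen SD below normal, cut at about 65% in these data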;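 further: yeast aged for seven days with compound at 30 °C before DHE staining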
Each line names hits and unclear results; the compound was inactive in the other large screens; ! = repeats disagree. A selection: hits, their analogues and other compounds. The true share with any hit is near 3.8%.

COc1ccc2nc(NC(=O)C3CCN(S(=O)(=O)c4cccs4)CC3)sc2c1	none
CC1(NC(=O)Cc2ccc(S(=O)(=O)N3CCOCC3)s2)CCS(=O)(=O)C1 (configuration not stated)	none
O=C(C1CCCN(Cc2cccc(Cl)c2)C1)N1CCCCC1 (configuration not stated)	none
Cc1ccc(CNc2ncnc3ccc(-c4ccc(CO)o4)cc23)o1	none (no result: Mot1-301 SUMO, Yeast superoxide)
O=C(N/N=C/c1ccccn1)c1ccc(NC(=O)c2cccc([N+](=O)[O-])c2)cc1	H9c2 protect 69
Cc1cccc(OCC(O)Cn2c(=N)n(Cc3ccccc3)c3ccccc32)c1 (configuration not stated)	none
Cc1coc2c1C(=O)C(=O)c1c-2ccc2c(C)cccc12	FAS TE block 74
CCCn1c(NC(=O)c2ccc(Cl)c(S(=O)(=O)N3CCCC3)c2)nc2ccccc21	H9c2 protect 61
Nc1ccn([C@@H]2O[C@H](COS(=O)(=O)O)[C@@H](O)[C@H]2O)c(=O)n1	none
O=S1(=O)N[C@H](Cc2ccccc2)COc2cc(N3CC[C@H](O)C3)ccc21	none (no result: Mot1-301 SUMO, H9c2 protect, Yeast superoxide)
CC(=O)N1c2ccc(S(=O)(=O)NCCC(=O)N3CCCC(C)C3)cc2CC1C (configuration not stated)	none
CCCc1cc(=O)oc2cc(OCC(=O)N3CC[C@@]4(O)CCCC[C@H]4C3)ccc12	none (no result: Mot1-301 SUMO, Yeast superoxide)
NC1=C(Br)C(=O)c2ccccc2C1=O	aDG glyco act 3.9
O=C(/C=C/c1c[nH]c2ccccc12)c1cccc2ccccc12	none
COc1ccc(/C=N/NC(=O)c2cc3c(OC)ccc(OC)c3[nH]2)cc1O	H9c2 protect 66
Cc1ccc(Cn2c(C)c(C(=O)NCc3cccs3)sc2=O)cc1	none (no result: Mot1-301 SUMO, Yeast superoxide)
O=C(NC1CC(=O)N(c2ccc(Cl)cc2)C1)C1CC1 (configuration not stated)	none
Cc1ccc(OCC(=O)NCCNC(=O)c2ccco2)cc1	Mot1-301 SUMO 348
CCn1nc(CC(=O)Nc2ccc(-n3cnnn3)c(OC)c2)c2ccccc2c1=O	none
N#Cc1c2ccc(OCC(=O)NCc3ccco3)cc2n2ccccc12	none
COc1ccc(N/N=C(/C#N)S(=O)(=O)c2nsc(C)c2C#N)cc1	none
Cc1n[nH]c(C)c1S(=O)(=O)N(C)Cc1ccco1	none
COc1ccc(N/C=C(\C#N)c2nc3ccccc3n2C)c(OC)c1	H9c2 protect 50
COc1cccc(NC(=O)CSc2nc3ccccc3nc2N2CCOCC2)c1	none
COc1ccccc1NC(=O)c1cc(-c2ccc(OC)c(OC)c2)nc2ccccc12	H9c2 protect 57 (no result: Mot1-301 SUMO, Yeast superoxide)
COC(=O)/C=C/c1ccc(OC(=O)OC)c(OC(=O)OC)c1	H9c2 protect 62
Cc1cccc(N(C)S(=O)(=O)c2ccc3c(c2)C(C)(C)C(=O)N3C)c1	none
COc1cc(C(O)c2nc(-c3ccc(F)cc3OC)cs2)ccc1F (configuration not stated)	none (no result: Mot1-301 SUMO, Yeast superoxide)
CCCn1c(=O)c(C(=O)Nc2ccccc2)c(O)c2ccccc21	H9c2 protect 57
Cc1cc(O)cc(O)c1/C=N/NC(=O)c1ccc2c(c1)OCCO2	none (no result: Mot1-301 SUMO, Yeast superoxide)
Cc1ccc(CNCc2cc3c(C(C)(C)C)nn(-c4ccccc4)c3[nH]c2=O)cc1	H9c2 protect 58
COc1ccc(OC)c(C2CC(=O)c3c([nH]c(C(=O)OCC4CCCO4)c3C)C2)c1 (configuration not stated)	H9c2 protect 71
COc1ccc(OC)c(/C=N/NC(=O)CCc2ccc(O)c(O)c2)c1	H9c2 protect 51
CN(C)S(=O)(=O)c1cccc(COC(=O)c2ccc(Cl)cc2O)c1	none
COc1ccc(C(CC(=O)N2CCN(c3ccccc3)CC2)c2c(OC)cc(OC)c3ccc(=O)oc23)cc1 (configuration not stated)	H9c2 protect 51
CCOCCc1nnc(NC(=O)C2CC(=O)N(CCc3ccc(F)cc3)C2)s1 (configuration not stated)	none
COc1ccc(-n2c(C)n[nH]c2=O)cc1OC	Mot1-301 SUMO 347
O=C(CCc1nc2ccccc2c(=O)[nH]1)NCCN1C(=O)S/C(=C\c2ccc(OC(F)F)cc2)C1=O	H9c2 protect 69 (no result: Mot1-301 SUMO, Yeast superoxide)
CCn1c(=O)c2ccccc2n(Cc2cccc([N+](=O)[O-])c2)c1=O	none
O=C(O)CCC1(C(=O)O)CCC(=O)c2ccccc21 (configuration not stated)	none (no result: Mot1-301 SUMO, Yeast superoxide)
CCc1nc2ccc(C(=O)Nc3cccc(OCC(=O)N(C)C)c3)cn2c1N(C)Cc1cc2ccccc2s1	H9c2 protect 54 (no result: Mot1-301 SUMO, Yeast superoxide)
CC(=O)N1CCN(c2ccccc2NC(=O)COc2cc(C)ccc2C(C)C)CC1	H9c2 protect 66
COc1ccccc1C(=O)NC(=O)COC(=O)Cn1[nH]c(=O)c2ccccc2c1=O	H9c2 protect 84
CS(=O)(=O)N(CC(=O)N1CCCC1)C1CCCCC1	none (no result: Mot1-301 SUMO, Yeast superoxide)
O=C(N/N=C/c1cn(-c2ccccc2)nc1-c1cccs1)c1ccncc1	H9c2 protect 54
O=C(c1ccoc1)N1CCN(c2cc(-c3cccnc3)nc3cc(-c4cccc(Cl)c4)nn23)CC1	none (no result: Mot1-301 SUMO, Yeast superoxide)
COc1cccc2cc(-c3nnc(SCC(=O)Nc4nc(C)cs4)n3C)oc12	H9c2 protect 69
CC(C)(C)N(Cc1ccccc1)C(=O)COC(=O)Cn1[nH]c(=O)c2ccccc2c1=O	none (no result: Mot1-301 SUMO, Yeast superoxide)
CN(C)c1ccc(/C=C(/C(=O)c2ccc(Cl)cc2Cl)n2cncn2)cc1	Mot1-301 SUMO 308
Cc1nc2ccc([N+](=O)[O-])cc2c(=O)n1Cc1cccc(Br)c1	none
O=C(c1ccc(-c2nc3ccccc3s2)o1)N1CCN(c2ccccc2O)CC1	H9c2 protect 52
O=C(N/N=C/c1ccc(O)cc1)c1ccc(COc2cc(Cl)ccc2Cl)o1	H9c2 protect 68
c1ccc(N2CCN(c3nc(-c4cccs4)nc4ccccc34)CC2)cc1	Mot1-301 SUMO 825
COCC(C)NC(=O)COCc1cc(-c2ccc3c(c2)OCO3)on1 (configuration not stated)	none
Oc1c(Cl)cc(Cl)cc1C=Nc1ccc(N2CCOCC2)cc1	H9c2 protect 65
O=C(NC(=S)N1CCCCC1)c1cccnc1	Mot1-301 SUMO 344
CCN(C[C@H]1N[C@@](Cc2ccccc2)(C(=O)OC)[C@H]2C(=O)N(C)C(=O)[C@@H]12)S(=O)(=O)c1ccc(OC)cc1	H9c2 protect 60
O=C(COc1cccc(NC(=O)c2cccc([N+](=O)[O-])c2)c1)c1ccc(F)cc1	H9c2 protect 78
O=C(c1ccco1)N1CCN(C(=O)c2ccc(-c3cccc(C(F)(F)F)c3)o2)CC1	none
COc1ccccc1C1=Nn2c(nnc2C2CCCCC2)SC1	Mot1-301 SUMO 354
Oc1c(Br)cc(Br)cc1C=NCc1ccccc1	H9c2 protect 76
